Reference: PubChem BioAssay AID1529 (NMMLSC, 2009)
The campaign covered roughly 290,000 compounds. About 4,200 (1.4%) were called active. For the sample, actives were picked, then their nearest neighbours and some compounds at random. A number with no mark means an inactive call.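 The calls were made as follows: active = binding response more than 3 SD above or below the average of its plate-row segment, actives on both sides; inconclusive = wells at one plate position flagged as instrument error; inactive = the rest.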

molecular target: Mitogen-activated protein kinase kinase kinase 3 (Homo sapiens) (UniProt Q99759); experiment: compounds raising or lowering MEK5 association with MEKK3 PB1 – biochemical, wildtype MEKK3, multiplex bead flow cytometry, Alexa488-MEK5, primary screen (AID 1529); conditions: bead-based flow cytometry, Alexa488-MEK5 binding to MEKK3; at 10 µM; actives lie on both sides; 0 = blocked by unlabeled MEK5, 100 = vehicle;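 also: Alexa488 bead fluorescence after subtracting the streptavidin-only scavenger bead signal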
Sequence (Q99759 whole entry, looked up): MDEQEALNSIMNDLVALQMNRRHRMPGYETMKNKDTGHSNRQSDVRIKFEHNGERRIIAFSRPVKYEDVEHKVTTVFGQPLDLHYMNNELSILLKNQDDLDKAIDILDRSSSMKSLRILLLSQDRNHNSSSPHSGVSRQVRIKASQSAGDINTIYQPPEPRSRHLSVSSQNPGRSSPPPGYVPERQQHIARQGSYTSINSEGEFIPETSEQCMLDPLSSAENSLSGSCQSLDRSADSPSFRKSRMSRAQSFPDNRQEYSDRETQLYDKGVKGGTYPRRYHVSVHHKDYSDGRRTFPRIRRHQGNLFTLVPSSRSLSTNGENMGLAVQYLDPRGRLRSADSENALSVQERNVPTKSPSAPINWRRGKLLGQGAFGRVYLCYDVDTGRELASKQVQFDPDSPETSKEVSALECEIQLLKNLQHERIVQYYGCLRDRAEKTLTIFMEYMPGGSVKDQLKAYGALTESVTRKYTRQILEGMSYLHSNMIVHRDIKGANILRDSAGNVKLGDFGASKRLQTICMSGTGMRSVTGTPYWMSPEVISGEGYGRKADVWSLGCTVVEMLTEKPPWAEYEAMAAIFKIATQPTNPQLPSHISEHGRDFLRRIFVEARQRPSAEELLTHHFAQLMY

Row | Structure (SMILES) | binding response (% of control)
1 | COc1ccc(CCNS(=O)(=O)c2cccc([N+](=O)[O-])c2)cc1 | 111%
2 | Cc1ccc(-c2nc3ccccc3[nH]2)cc1NC(=O)c1sc2ccccc2c1Cl | 102%
3 | CC1CN(C(=O)c2ccccc2NS(=O)(=O)c2cccc([N+](=O)[O-])c2)CC(C)O1 (stereo not drawn) | 131% (active)
4 | C/C(=N\Nc1ncc(Cl)cc1Cl)c1ccc(S(=O)(=O)NCc2ccco2)cc1 | 108%
5 | O=C(CN1CCN(Cc2ccccc2)CC1)Nc1ccc(F)c(F)c1 | 104%
6 | O=C(NC1CCCCCC1)c1cccnc1Sc1ccc(Cl)cc1 | 91%
7 | Cc1ccc(OCC(=O)NCCCNC(=O)c2cccnc2)cc1C | 99%
8 | CC(C)(C)NC(=O)Cn1cnc([N+](=O)[O-])n1 | 1% [inhibitor] (active)
9 | COc1ccc(/C=C2\SC(=S)N(CCCC(=O)NC3CCCC3)C2=O)cc1OC | 96%
10 | CCOC(=O)CNC(=O)CSc1ncccc1-c1nc2ccccc2[nH]1 | 108%
11 | Cc1ccc(-c2ccc(/C=C(\C#N)C(N)=S)o2)c([N+](=O)[O-])c1 | 100%
12 | CCOc1ccc(NC(=O)Nc2ccc(N(C)C(C)=O)cc2)cc1 | 101%
13 | N#C/C(=C\c1ccccc1C(F)(F)F)C(=O)Nc1ccccc1F | 97%
14 | O=C(Cc1ccccc1)Nc1cccc(NC(=O)c2ccccc2)c1 | 98%
15 | COc1ccc(CNC(=O)c2nnn(CC(=O)Nc3cc(C)cc(C)c3)c2N)cc1 | 100%
16 | O=C(NCC1CC1)c1onc(CSc2ccccc2)c1C(=O)NCC1CC1 | 97%
17 | Cn1nccc1C(=O)NC1CCCc2c1cnn2-c1ccccc1F (stereo not drawn) | 101%
18 | Cc1cc(C)nc(-n2nc(C)cc2NC(=O)c2ccc(F)cc2F)n1 | 105%
19 | COc1ccc(CNc2nnnn2C)cc1 | 51% [inhibitor] (active)
20 | FC(F)(F)c1nc(-c2ccccc2)ncc1-c1nnnn1-c1ccccc1 | 48% [inhibitor] (active)
21 | O=S(=O)(c1ccccc1)N1CN(Cc2ccc(F)cc2)c2nc3ccccc3nc21 | 85%
22 | C=C(C)C1CC=C(C)/C(=N/NC(=O)CCCNc2cccc(C)c2)C1 (stereo not drawn) | 97%
23 | COc1cccc(NC(=O)CCc2nnc3ccc(N4CCC(C)CC4)nn23)c1 | 98%
24 | COC(=O)CCNC(=O)c1ccc2[nH]c(C)c(C)c2c1 | 102%

Row | Structure (SMILES) | binding response (% of control)
25 | Cc1[nH]c2ccc(C(=O)N3CCN(C)CC3)cc2c1C | 99%
26 | CC(=O)Nc1ccc(S(=O)(=O)N(C)c2nc3ccccc3nc2Cl)cc1 | 103%
27 | CCc1ccc2nc(Nc3ncc(C(C)=O)c(C)n3)nc(C)c2c1 | 49% [inhibitor] (active)
28 | O=C(Nc1ccc2oc(-c3ccc4ccccc4c3)nc2c1)c1cccs1 | 121%
29 | Cc1ccc(CNC(=O)C2CCCN2S(=O)(=O)c2ccc3c(c2)C(C)(C)C(=O)N3C)cc1 (stereo not drawn) | 104%
30 | COc1ccccc1Nc1ncc(C(C)=O)c(C)n1 | 104%
31 | Cc1ccc(-c2noc(CSc3nnc(-c4ccncc4)n3-c3ccc(F)cc3)n2)cc1 | 106%
32 | COc1ccc(S(=O)(=O)Nc2ccc3oc(C)c(C(C)=O)c3c2)cc1 | 122% (active)
33 | COc1ccc(C(=O)C[n+]2ccc(C)cc2)cc1 | 134% (active)
34 | COc1ccc(CNC(=O)C2(CC3CC(c4ccccc4)=NO3)CCN(C(=O)c3cccc(O)c3)CC2)cc1 (stereo not drawn) | 99%
35 | CC1(C)C2CC[C@]3(C)C(CC=C4[C@@H]5C[C@@](C)(CO)CC[C@]5(C(=O)O)CC[C@]43C)[C@@]2(C)CC[C@@H]1O (stereo partly drawn) | 105%
36 | Cc1cc(Cl)ccc1OCc1nc(-c2ccncc2)no1 | 73% [inhibitor] (active)
37 | O=[N+]([O-])c1ccccc1NCc1ccccc1Cl | 66%
38 | COc1ccc(CC(=O)N2N=C(C)CC2(O)C(F)(F)F)cc1 (stereo not drawn) | 129% (active)
39 | CCOc1ccc(CN2CCN(Cc3c[nH]c4ccccc34)CC2)cc1 | 99%
40 | CC1(C)Cc2cccc(OCC(=O)NCc3ccccc3)c2O1 | 100%
41 | COc1cc(/C=N/NC(=O)Cc2ccccc2)cc(OC)c1OC | 98%
42 | COc1ccc(N2CCN(C(=O)CN3C(=O)COc4ccccc43)CC2)cc1 | 101%
43 | Cc1ccccc1C(=O)Nc1ccc(N2CCCCCC2)cc1 | 80%
44 | CCOc1ccc(C(c2c(C)[nH][nH]c2=O)c2c(C)[nH][nH]c2=O)cc1OCC | 152% (active)
45 | CN1CCN(C(=O)c2ccccc2NC(=O)COc2ccccc2Cl)CC1 | 101%
46 | CCOc1ccc(Nc2nc(Cl)nc(N3CCN(c4ccc(OC)cc4)CC3)n2)cc1 | 103%
47 | O=C(O)CCCC(=O)Nc1ccc(Oc2cccc(C(F)(F)F)c2)nc1 | 131% (active)
48 | C=CCn1c(=S)sc2c(=O)[nH]c(C)nc21 | 131% (active)

Row | Structure (SMILES) | binding response (% of control)
49 | CN(CCc1ccccn1)C(=O)c1ccc(OC2CCN(CCc3ccccc3)CC2)cc1 | 98%
50 | CCOC(=O)c1c(-c2ccccc2)oc2cc(Br)c(O)c(C=O)c12 | 98%
51 | CCC(Cc1ccccc1)NC(=O)C1CCCCC1 (stereo not drawn) | 101%
52 | O=C(CN(C(=O)c1csnn1)c1ccc(Br)cc1)NC1CCCC1 | 101%
53 | COc1ccc(Cc2nc3ccc(C(=O)N4CCC(N(C)C)C4)cc3o2)cc1 (stereo not drawn) | 97%
54 | O=C(Nc1ccc2c(c1)CCC2)c1ccc(Br)s1 | 86%
55 | COc1ccc(CCN(C)C(=O)C23CC4CC(CC(Cl)(C4)C2)C3)cc1OC | 102%
56 | CCCN(CCC)c1nc2c(C)cccn2c(=O)c1/C=C1/SC(=S)N(Cc2ccco2)C1=O | 32% [inhibitor] (active)
57 | COc1ccc(NC(=O)CS(=O)(=O)c2ccccc2)cc1 | 105%
58 | CCc1cccc(CC)c1NC(=S)NCc1ccc2[nH]c(C)cc2c1 | 106%
59 | O=C(CCN1CCN(C/C=C/c2ccccc2)CC1)Nc1ccccc1Cl | 104%
60 | CC(=O)c1ccc(NC(=S)NC(=O)CC(C)C)cc1 | 104%
61 | CCCOc1ccc(Cl)cc1Nc1nc(NCCO)nc(N2CCCC2)n1 | 108%
62 | COc1cccc(Nc2ncccc2C(=O)O)c1 | 3% [inhibitor] (active)
63 | COC(=O)c1ccc(S(=O)(=O)NCc2ccccc2)n1C | 78%
64 | O=C(Nc1ccc(S(=O)(=O)N2CCCCCC2)cc1)c1c(F)cccc1F | 101%
65 | COc1cc2c(C(=O)N(C)c3cc(Cl)ccc3OC)cn(C)c(=O)c2cc1OC | 102%
66 | COc1ccc(/C=C/c2c(-c3cccc(C)c3)oc3ccc(-c4ccc5c(c4)OCO5)cc23)cc1 | 94%
67 | C#CCOCCOCCOCCNc1nc(N2CCN(C(=O)C([C@@H](C)CC)n3cc(C(N)COC(=O)C(F)(F)F)nn3)CC2)nc(N2CCN(C(=O)[C@H](CCCCN)n3cc(C(N)CC(C)C)nn3)CC2)n1 (stereo partly drawn) | 120%
68 | CCc1c(C)sc(NC(=O)c2cccs2)c1C(N)=O | 100%
69 | COCCNC(=O)c1ccccc1NS(=O)(=O)c1ccc(C)c([N+](=O)[O-])c1 | 101%
70 | CCC(=O)N1c2ccccc2NC2=C(C(=O)CCC2)C1c1ccco1 (stereo not drawn) | 94%
71 | COc1ccc(N2CCN(C(=O)c3cccs3)CC2)cc1 | 97%
72 | Cc1cccc(OCCC(=O)Nc2ccccc2C(N)=O)c1 | 104%

Row | Structure (SMILES) | binding response (% of control)
73 | CCCc1nn(C)c2c(=O)[nH]c(-c3cc(S(N)(=O)=O)ccc3OCC)nc12 | 103%
74 | Cc1cc(C)cc(C(=O)NC(=S)Nc2ccc3[nH]c(=O)[nH]c3c2)c1 | 105%
75 | CC(C)[C@H](NC(=O)N1CCn2c1nc1ccccc12)C(=O)NCCc1ccccc1 | 100%
76 | O=C(O)C1CCN(c2ccc([N+](=O)[O-])cc2[N+](=O)[O-])CC1 | 49% [inhibitor] (active)
77 | O=C(NC(=S)Nc1ccc(Cl)cc1Cl)C1CC1 | 100%
78 | CC(=O)O[C@H]1c2ccccc2-c2ccccc2[C@@H]1OC(C)=O | 104%
79 | COCc1ccc(C(=O)NC2CC(C)(C)Cc3c2cnn3-c2ccc(C)cc2)o1 (stereo not drawn) | 97%
80 | COc1ccccc1Cc1nc(-c2ccc(C)cc2)no1 | 101%
81 | COC(=O)c1cccc(N(C(=O)CNC(=O)c2cccs2)C(C(=O)NCC2CCCO2)c2ccc(OC)c(OC)c2)c1 (stereo not drawn) | 100%
82 | CCOC(=O)CC1(NC(=O)c2cc(COc3cncc(Cl)c3)on2)CCCCC1 | 103%
83 | CC(=O)NCCNC(=O)c1cc(-c2cccc3ccccc23)nc2ccccc12 | 102%
84 | Oc1ccc(Br)cc1/C=N/Nc1ccccn1 | 99%
85 | CCn1c(=S)sc2c(=O)n(CC(=O)Nc3cccc(Br)c3)c(C)nc21 | 102%
86 | O=C(NCc1ccccc1)C1=C[C@@H](c2ccccc2)C[C@@H](OCCCCO)O1 | 101%
87 | Cc1ccc2nc(Nc3ncc4c(n3)CC(C)(C)CC4=O)nc(C)c2c1 | 102%
88 | O=C(CSc1ccc(-c2ccc(F)cc2)nn1)Nc1ccc2c(c1)OCCO2 | 133% (active)
89 | C/C(=N\NC(=O)c1ccccc1F)c1ccccn1 | 106%
90 | CCOc1cccc(OCCCOc2cccc3cccnc23)c1 | 143% (active)
91 | CCCn1c(=N)n(CC(=O)c2ccc(Cl)c(Cl)c2)c2ccccc21 | 109%
92 | COc1ccc(S(=O)(=O)N2CCOC2CNC(=O)C(=O)NCc2ccc(F)cc2)cc1 (stereo not drawn) | 98%
93 | O=C(NCCN1CCN(C(=O)c2cccc([N+](=O)[O-])c2)CC1)C(=O)NCc1ccc(Cl)cc1 | 105%
